Screening results deposited in PubChem by National Center for Advancing Translational Sciences (NCATS).
Eya2 phos inh: qHTS Assay for Inhibitors of the Phosphatase Activity of Eya2; Protein phosphatase EYA2 (Homo sapiens), O00167; recombinant Eya2, OMFP fluorescence dephosphorylation (OMFP is methylfluorescein phosphate); Potency, µM (doses to about 76.9 µM), for inactives: top-dose activity, negative = inhibition, hits mostly inhibitors; 0.006% of 330,000 active; note: potency is the fitted concentration of half-maximal effect; % is set by controls: 0 for no effect and ±100 for the full control effect
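Eya2 (0.2 uM) preincubated 10 min at ambient with compound, then OMFP substrate added at 50 uM; 10 min reaction in 50 mM HEPES pH 7.5, 50 mM NaCl, 5 uM MgCl2, 0.05% BSA, 1 mM DTT. Fluorescence read at Ex 485/Em 525 nm.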
rTrxR1 inhibitor: qHTS Assay for Inhibitors of Mammalian Selenoprotein Thioredoxin Reductase 1 (TrxR1): qHTS | Thioredoxin reductase 1, cytoplasmic (Rattus norvegicus), O89049 | recombinant rTrxR1, NADPH fluorescence consumption, selenite substrate | Potency, µM (top dose mostly 114 µM), for the others: top-dose activity change, negative = inhibition, most hits filed as inhibitors | 1% of 390,000 active | AID 588453, 2011; note: potency is the fitted concentration of half-maximal effect; % is set by controls: 0 for no effect and ±100 for the full control effect; nearly all actives have a fitted effect of over 65% in size
Target sequence (O89049 whole entry, looked up): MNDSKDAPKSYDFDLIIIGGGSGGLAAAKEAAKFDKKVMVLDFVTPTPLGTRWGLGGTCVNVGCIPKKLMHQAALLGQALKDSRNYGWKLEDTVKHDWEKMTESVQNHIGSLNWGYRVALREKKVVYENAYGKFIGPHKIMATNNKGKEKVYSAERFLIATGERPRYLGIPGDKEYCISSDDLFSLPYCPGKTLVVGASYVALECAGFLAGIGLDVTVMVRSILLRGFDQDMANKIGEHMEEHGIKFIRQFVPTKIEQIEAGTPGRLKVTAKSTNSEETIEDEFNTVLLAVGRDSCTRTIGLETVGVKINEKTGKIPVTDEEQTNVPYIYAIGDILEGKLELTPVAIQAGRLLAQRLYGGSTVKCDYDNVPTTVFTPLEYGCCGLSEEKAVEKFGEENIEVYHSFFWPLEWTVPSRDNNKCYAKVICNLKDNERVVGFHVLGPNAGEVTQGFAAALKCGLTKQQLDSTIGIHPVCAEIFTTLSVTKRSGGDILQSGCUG
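Rat TrxR1 (90 nM in the dispensed reagent) was pre-reduced with 400 uM NADPH for 5 min at room temperature, then incubated with compound for 15 min. After 400 uM selenite was added, NADPH fluorescence (Ex 340/Em 450 nm) was followed for 8 min.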
mIDH1 inhibitor: qHTS for Inhibitors of mutant isocitrate dehydrogenase 1 (IDH1): qHTS; Isocitrate dehydrogenase [NADP] cytoplasmic (Homo sapiens), O75874; IDH1-R132H enzyme, NADPH consumption, diaphorase/resazurin fluorescence; Potency, µM (doses to about 76.6 µM), for the others: top-dose activity change, negative = inhibition, actives largely listed as inhibitors; 0.093% of 390,000 active; AID 602179, 2012; note: potency is the fitted concentration of half-maximal effect; % is set by controls: 0 for no effect and ±100 for the full control effect; nearly all actives have a fitted effect of over 65% in size
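IDH1-R132H (0.5 ug/mL dispensed) in pH 7.5 Tris buffer was preincubated 30 min with compound, then given a substrate mix of 0.016 mM NADPH and 2 mM alpha-KG for 80 min at room temperature; remaining NADPH was read by diaphorase/resazurin fluorescence.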
FBPA coupling cs: qHTS Assay for Inhibitors of Fructose-1,6-bisphosphate Aldolase from Giardia Lamblia: Coupling assay counterscreen; activity change, negative = inhibition, % at 58.2 µM, hits read low; 0.67% of 290,000 active; AID 2472, 2010; coupling enzyme system counterscreen, AmpLite Red fluorescence; in the data active = activity change below about -30%; note: % is set by controls: 0 for no effect and ±100 for the full control effect
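Counterscreen lacking aldolase: glyceraldehyde-3-phosphate coupling-enzyme reagent preincubated 10 min at RT with compound (at 57.5 uM final), then substrate/coupling system with AmpLite Red added; fluorescence read at 525/598 nm after 20 min RT.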
TrxR1 substrate: qHTS Assay for Substrates of Mammalian Selenoprotein Thioredoxin Reductase 1 (TrxR1): qHTS; Thioredoxin reductase 1, cytoplasmic (Rattus norvegicus), O89049; purified TrxR1 substrate turnover, NADPH consumption readout; AID 588456, 2011; 0.01% of 390,000 active; Potency, µM (doses to about 114 µM), for the others: at the top dose activity change, negative = substrate turnover; note: potency is the fitted concentration of half-maximal effect; % is set by controls: 0 for no effect and ±100 for the full control effect; nearly all actives have a fitted effect of over 50% in size
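Rat TrxR1, dispensed at 90 nM, was prereduced with 400 uM NADPH (final) for 5 min at ~22 deg C, then incubated with compound 15 min before 400 uM selenite. A first-read NADPH fluorescence drop versus no-compound background flagged substrates.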
IDH1 autofl: qHTS for Inhibitors of mutant isocitrate dehydrogenase 1 (IDH1): Cherrypicks Autofluorescence Interference; shares compounds with mIDH1 inhibitor; Resorufin detection reagent fluorescence interference, cell-free; inhibition of signal, % at 51.2 µM; 750 tested, under 10 active;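 note: 0% = wells with normal resorufin and full inhibition = wells lacking resorufin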
WT IDH1 inh: qHTS for Inhibitors of mutant isocitrate dehydrogenase 1 (IDH1): Cherrypicks in WT IDH1. shares compounds with mIDH1 inhibitor. WT IDH1 enzyme, NADPH diaphorase/resazurin fluorescence. 9% of 750 active. AID 623995, 2012. Potency, µM (titrated, usually from 115 µM), for inactives: top-dose activity change, negative = inhibition, actives largely listed as inhibitors;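 note: potency is the fitted concentration of half-maximal effect; 0% = full WT IDH1 enzyme control and full inhibition = no enzyme wells; nearly all actives have a fitted effect of over 55% in size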
IDH1 R132H conf: qHTS for Inhibitors of mutant isocitrate dehydrogenase 1 (IDH1): Confirmation of Cherrypicks. shares compounds with mIDH1 inhibitor. IDH1 R132H enzyme, NADPH diaphorase/resazurin fluorescence. Potency, µM (highest dose often 76.6 µM), inactives show top-dose activity change, negative = inhibition, actives largely listed as inhibitors. 83% of 750 active. AID 624002, 2012; note: potency is the fitted concentration of half-maximal effect; nearly all actives have a fitted effect of over 50% in size
An asterisk follows results filed as active; ? = inconclusive; . = no result given; [ ] = another dose, or the depositor's remark. Compounds with a hit are over-represented: about 1.5% of the library has one in this group of screens. Unless noted, calls come from the whole dose curve; as a rule, active = well fitted curve in the direction sought with a large enough effect; inconclusive = small, poorly fitted or top-dose-only effect, or another doubt; inactive = no such curve, though single readings can be large; an effect the other way counts as inactive or inconclusive.

SMILES	Eya2 phos inh	rTrxR1 inhibitor	mIDH1 inhibitor	FBPA coupling cs	TrxR1 substrate	IDH1 autofl	WT IDH1 inh	IDH1 R132H conf
COc1cc(C(=O)NC2CCN(Cc3ccccc3)CC2)cc(Cl)c1OC	5.6%	6.1%	-0.8%	4.8	-0.9%	.	.	.
COc1ccc2c(c1)C(=O)[C@H](OC(=O)N[C@H](C)C1CCCCC1)[C@@H](c1ccc(OC)c(Br)c1)O2	.	.	.	1.5	.	.	.	.
CC(C)OC(=O)CSc1nc(N2CCOCC2)c2c(c1C#N)CC(C)(C)OC2	3.7%	-0.3%	?	4.7	-7.6%	-6.5	4.6%	35.5µM*
NS(=O)(=O)c1ccc2c(c1)C(=NO)c1cc(S(N)(=O)=O)ccc1-2	3.2%	15.3%	9.2%	0.8	5.0%	.	.	.
Cc1ccc(NC2(c3nnnn3-c3c(C)cccc3C)CCCCC2)cc1	-1.2%	39.4%	58.5µM*	-0.8	6.1%	-7.6	0.2%	-12.4%
O=C(O)CC/C(=N\Nc1ccc(S(=O)(=O)N2CCCC2)cc1[N+](=O)[O-])c1cccs1	-15.7%	-13.2%	-5.4%	7.5	-13.2%	.	.	.
CN(C)c1ccc(C=Nc2cncc3ccccc23)cc1	.	17.6%	.	.	20.0%	.	.	.
Nc1ncnc2c1[nH]c(=S)n2C1OC(CO)C(O)C1O (centres undefined)	.	?	.	.	4.1%	.	.	.
CS(=O)(=O)c1ccccc1NC(=O)COc1ccccc1C(=O)Nc1ccccc1	.	-13.8%	.	.	-14.7%	.	.	.
CC(C)(C)NC(=O)CSc1nc2ccc(Nc3nc(N4CCOCC4)nc(N4CCOCC4)n3)cc2s1	0.8%	20.8%	?	-1.5	-0.1%	-1.5	-5.3%	20µM*
COc1cc(C2(c3ccc(O)c(OC)c3)C(=O)Nc3c(Br)cc(Br)cc32)ccc1O	.	27.6%	52.1µM*	.	0.5%	-0.4	?	39.8µM*
CCOc1ccc(S(=O)(=O)Nc2cc3c(C(=O)OC)c(COC)oc3c3ccccc23)cc1	.	-16.2%	26.9%	.	-6.7%	.	.	.
CCCCCn1c(=N)c(S(=O)(=O)c2ccccc2)cc2c(=O)n3ccccc3nc21	.	28.0%	20µM*	.	13.2%	1.9	5.0%	7.94µM*
CCSc1oc(-c2cccs2)nc1S(=O)(=O)c1ccccc1	-10.4%	13.6%[57.1 µM]	16.0%	-5.1	14.6%[57.1 µM]	.	.	.
CCCSc1oc(-c2cccs2)nc1S(=O)(=O)c1ccc(C)cc1	.	14.1%	13.9%	.	17.7%	.	.	.
CCC(=O)C1=C(c2ccc(Cl)cc2)N(C(=O)CC)n2c(C)nnc2S1	.	-21.4%[57.1 µM]	44.7µM*	.	-0.8%[57.1 µM]	-13.2	299.4%	14.1µM*
Oc1ccc(Cl)cc1C1C=C(c2ccc3c(c2)OCO3)NC(c2ccc(C(F)(F)F)cc2)N1 (centres undefined)	.	?	.	.	-6.7%	.	.	.
COc1cccc(OCc2cc(C3Nc4ccccc4C(=O)N3Cc3ccco3)ccc2OC)c1 (centres undefined)	-16.3%	?	-0.4%	-3.1	36.7%	.	.	.
c1ccc(C(OC2CCCN(CCc3ccc4c(c3)OCO4)C2)c2ccccc2)cc1 (centres undefined)	.	.	.	0.8	.	.	.	.
